ClpP mod: qHTS Assay for Activators of ClpP. Potency, µM (top dose mostly 57.5 µM). ATP-dependent Clp protease proteolytic subunit (Bacillus subtilis (strain 168)), P80244. purified B. subtilis ClpP, FRET peptide cleavage, 20 min. 340,000 tested, 1.9% active; active means well fitted falling curve with a large enough effect; inconclusive means small, poorly fitted or top-dose-only effect; inactive means no such curve, though single readings can be large or run the other way; further: the source files actives as falling curves though it sought activators and does not explain the sign; nearly all actives have a fitted effect of over 65% in size
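FRET quenching reversal measured ClpP activation: 10 microg/mL B. subtilis ClpP at pH 8 with the FRET-FV decapeptide, read at 430 nm after 320 nm excitation. The 20-min minus 0-min signal was scaled between DMSO/no-enzyme wells and ADEP (5.8 microM final).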
GLP-1R inv ag: acts as inverse agonist at human GLP-1 receptor. P43220. HEK293 GLP-1R CRE-luciferase, luminescence, 24 h; GLP-1R form is constitutively active. Potency, µM (top dose mostly 38.3 µM), usual class: inhibitors. 410,000 tested, 1.6% active; further: nearly all actives have a fitted effect of over 55% in size
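Readout was luciferase luminescence, measured 12 min after detection reagent at room temperature. Beforehand, GLP-1R reporter HEK293 cells had sat 12 h, then received compounds for 24 hr at 37 deg C.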
GLP1R cytotox: cytotoxicity counter-screen for GLP-1 receptor inverse agonists | Potency, µM (top dose mostly 38.3 µM), usual class: inhibitors | HEK293 cAMP-luciferase reporter cells, luminescence, 24 h | 410,000 tested, 0.13% active | AID 624418;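 further: loss of luciferase light is scored as toxicity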
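To flag toxic compounds, the library was rerun on cells for 24 hr at 37 deg C and 5% CO2. Viability-linked luminescence was captured 12 min after adding luciferase detection reagent.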
GLP1R ag: GLP-1 receptor (human) agonism | P43220 | Potency, µM (titrated, usually from 45.6 µM), actives largely listed as activators | AID 624172 | HEK293 GLP-1R CRE-luciferase, luminescence, 4-6 h; cells express a hypersensitive GLP-1R form | 380,000 tested, 0.007% active
Large screens that a line does not name were inactive. Compounds with a hit are over-represented: about 3.2% of the library has one in this group of screens. Unless noted, the call rests on the fitted dose curve; in most records, active means well fitted curve in the direction sought with a large enough effect; inconclusive means small, poorly fitted or top-dose-only effect, or another doubt; inactive means no such curve, though single readings can be large; an effect the other way counts as inactive or inconclusive.

CCN(CC(=O)N1CCOCC1)S(=O)(=O)c1cc(Cl)ccc1Cl	ClpP mod 31.6µM
COc1ccccc1C1/C(=C(/O)c2ccc(C)cc2)C(=O)C(=O)N1CC(C)O (centres undefined)	ClpP mod 28.2µM
O=Cc1s/c(=N\S(=O)(=O)c2ccccc2)n(CCCCl)c1Cl	GLP-1R inv ag 2.8µM, GLP1R cytotox inconclusive
OC(c1cc(-c2cccc(Cl)c2)nc2ccccc12)C1CCCCN1 (centres undefined)	GLP-1R inv ag 1.4µM, GLP1R cytotox 10µM (no result: ClpP mod)
Cc1cc(-n2c(C)nc3ccccc3c2=O)ccc1NC(=O)c1cccc([N+](=O)[O-])c1C	none (no result: GLP1R ag)
CCCCCCSC1=C(C#N)C(c2ccc(O)cc2)CC(=O)N1 (centres undefined)	GLP-1R inv ag 5.01µM, GLP1R ag inconclusive
O=S(=O)(NCCc1csc(-c2ccc(F)cc2)n1)c1ccc(Cl)cc1	GLP-1R inv ag 11µM (no result: GLP1R ag)
COc1ccc2nc(/N=C(\N)NC(=O)N3c4ccccc4Sc4ccccc43)nc(C)c2c1	ClpP mod inconclusive
CCNC(=S)N(CCc1ccc(OC)c(OC)c1)Cc1cc2cc(OC)ccc2[nH]c1=O	none (no result: ClpP mod)
CC(=O)Nc1ccc(Nc2cc(C)nc3c(-c4ccc(Cl)cc4)c(C)nn23)cc1	ClpP mod 28µM, GLP-1R inv ag inconclusive
CCOc1cc(C(=O)N(C)Cc2cc3cc(OC)ccc3[nH]c2=O)cc(OCC)c1OCC	none
CC1(C)CC(=O)C=C(Nc2ccc(F)cc2)C1	none
OC(CN1CCCCC1)c1ccccc1 (centres undefined)	none (no result: GLP-1R inv ag, GLP1R cytotox, GLP1R ag)
CC(=O)c1ccc(NC(=O)Cn2c(=O)nc(-c3ccccc3)c3cc(Cl)ccc32)cc1	none (no result: GLP1R ag)
COc1cccc(Nc2c3c(nc4c(-c5ccccc5)c(C)nn24)CCC3)c1	ClpP mod inconclusive, GLP-1R inv ag 5µM
CCc1cccc(C)c1NC(=O)CCS(=O)(=O)c1cc(Br)cc2c1N(C(=O)C1CC1)CC2	none (no result: GLP1R ag)
Oc1ccc(Br)cc1CNc1cnc2ccccc2c1	GLP-1R inv ag 11µM
COc1ccc(-c2c(-c3cc(OC)cc(OC)c3)sc3ccc(OC)cc23)cc1	ClpP mod 18µM, GLP-1R inv ag inconclusive
COc1cc(/C=C(\C#N)C(=O)N2CCOCC2)ccc1OCc1ccccc1	none (no result: ClpP mod)
CN(CC(=O)Nc1ccc(OC(F)(F)F)cc1)S(=O)(=O)c1ccc2c(c1)CCC(=O)N2	none (no result: GLP1R ag)
C[C@@H]1[C@H](O)[C@@H](C)/C=C/C=C/C=C/C=C/C=C/C=C/C=C/[C@H](O[C@@H]2O[C@H](C)[C@@H](O)[C@H](N)[C@@H]2O)C[C@@H]2O[C@](O)(C[C@@H](O)C[C@@H](O)[C@H](O)CC[C@@H](O)C[C@@H](O)CC(=O)O[C@H]1C)C[C@H](O)[C@H]2C(=O)O	none (no result: ClpP mod, GLP-1R inv ag, GLP1R cytotox)
CCOc1cc2[nH]c(=O)n(CCCCC(=O)N3CCCCCC3)c(=O)c2cc1OCC	ClpP mod 13µM
COc1ccc(NC(=S)N(CCc2c(C)[nH]c3ccc(C)cc23)Cc2ccco2)cc1	GLP-1R inv ag inconclusive
CCn1c2ccccc2c2cc(C#N)c(N)nc21	none
COc1ccc(Nc2nc(N)c(C(=O)c3ccc(F)cc3)s2)cc1	GLP-1R inv ag inconclusive
COCOc1cccc(CN2CCC2(C)C(=O)Nc2ccc(C)c(O)c2)c1 (centres undefined)	GLP-1R inv ag inconclusive
CCCN1CCN(c2ncnc3sc(C(=O)Nc4ccc(OC(F)(F)F)cc4)c(C)c23)CC1	GLP-1R inv ag 10µM (no result: GLP1R ag)
O=C(Nc1ccc(Nc2ccccc2)cc1)c1cc([N+](=O)[O-])ccc1Cl	GLP-1R inv ag 3.16µM
COc1ccccc1C(=O)N(CCN(C)C)c1nc2cc(C)cc(C)c2s1	GLP-1R inv ag 11.2µM
O=C(NCCCCc1ccccc1)c1ccccc1Cl	GLP-1R inv ag 5µM (no result: ClpP mod)
COCCNCCCCOc1ccc(Br)cc1C	GLP-1R inv ag inconclusive
O=C(c1ccc(Br)o1)N(Cc1ccccc1)Cc1ccccc1	GLP-1R inv ag 10µM
CCOc1ccc(NC(=O)C2CC(=O)N(c3ccc(C(C)C)cc3)C2)cc1 (centres undefined)	none
Cc1cc(=O)oc2c(C)c(OCC(=O)N(C)C)ccc12	ClpP mod 15.8µM
NC(=O)c1ccc(NC(=O)COC(=O)/C=C/c2cn(-c3ccccc3)nc2-c2cccnc2)cc1	ClpP mod 28µM
O=C(Nc1nc2ccc(Cl)cc2s1)c1cccc(N2C(=O)CCC2=O)c1	ClpP mod 35µM
Cc1ccc(C(c2c(NC(=O)c3ccco3)sc(C)c2C)N2CCOCC2)cc1 (centres undefined)	none
CCOC(=O)c1[nH]c2ccc(OC)cc2c1NC(=O)c1ccccc1C(=O)O	none (no result: ClpP mod)
CCOC(=O)c1cccc(NC(=O)c2sc3nc[nH]c(=O)c3c2C)c1	none (no result: GLP1R ag)
CC1=NN(C(=O)c2ccccc2C)C(O)(c2ccc(Cl)cc2)C1 (centres undefined)	none (no result: ClpP mod)
CCc1ccc2[nH]c(=O)c(CN(CCO)C(=O)NCc3ccccc3)cc2c1	none
Cc1ccc(C(=O)Nc2ccccc2C(=O)OCc2cc(=O)n3nc(C(C)C)sc3n2)cc1	none (no result: GLP1R ag)
O=C1OCCN1C(=O)[C@H]1[C@H](c2ccc([N+](=O)[O-])cc2)C(c2ccccc2)=NN1c1ccc(Br)cc1	GLP-1R inv ag 3.5µM
CCc1ccc(OCC(=O)Nc2cc3oc4ccccc4c3cc2OC)c(Br)c1	none (no result: GLP1R ag)
Brc1ccc(NCc2cccc3ccccc23)nc1	none
CC1=C(C(=O)Nc2ccccc2)C(c2ccc3c(c2)OCO3)C2=C(CCCC2=O)N1 (centres undefined)	none
COc1ccc(NC(=S)NNc2ccc([N+](=O)[O-])cc2S(=O)(=O)Nc2ccc(C)cc2C)cc1	GLP-1R inv ag inconclusive, GLP1R cytotox inconclusive
O=C(NNc1ccc([N+](=O)[O-])cc1)c1ccccc1Cl	GLP-1R inv ag 1.78µM
COc1cc(NC(=O)NCCn2nnc3cc(S(=O)(=O)N(C)C)ccc32)cc(OC)c1OC	none (no result: GLP1R ag)
Cc1nc(-c2coc3cc(O)c(C)cc3c2=O)cs1	GLP-1R inv ag inconclusive
Cc1cc(C(=O)NCc2ccc3c(c2)OCO3)ccc1[N+](=O)[O-]	none
O=C(O)c1ccc2nc(-c3ccccc3)c(-c3ccccc3)nc2c1	ClpP mod 22µM, GLP-1R inv ag inconclusive
CCC(=O)Nc1nc2nc(-c3ccccc3)cc(-c3ccccc3)n2n1	none
CCNc1oc(-c2ccc(COc3ccc(Cl)cc3)o2)nc1C#N	GLP-1R inv ag inconclusive (no result: GLP1R ag)
O=C(COC(=O)c1n[nH]c2ccccc12)NC(=O)NCc1ccco1	ClpP mod 31.6µM
CC1=C(C(=O)NCc2cccc(F)c2)C2(CCCCC2)OC1=O	none
O=C(NNc1ccccc1Br)C(O)(c1cccc(C(F)(F)F)c1)c1cccc(C(F)(F)F)c1	GLP-1R inv ag 3.16µM, GLP1R cytotox inconclusive
CCCC(=O)NCCc1cc2cc(C)c(C)cc2[nH]c1=O	ClpP mod 25µM
O=C(NCC(c1ccco1)N1CCc2ccccc21)C(=O)Nc1ccc(F)cc1F (centres undefined)	GLP-1R inv ag 3.98µM
COc1ccc(C(=O)N2c3nc(-c4ccco4)nn3C3(CCCCC3)[C@@H]3CCCC[C@@H]32)cc1OC	none (no result: GLP1R ag)
COc1ccc(C(=O)N(CCc2ccccc2)Cc2ccccc2)c(OC)n1	GLP-1R inv ag 5.6µM (no result: ClpP mod)
Cc1ccc(OCc2ccc(-c3nc(C#N)c(NCc4ccccc4Cl)o3)o2)cc1	ClpP mod 25µM (no result: GLP1R ag)
O=C(NCCc1csc(-c2cccc(F)c2)n1)c1ccc(Br)o1	GLP-1R inv ag inconclusive (no result: GLP1R ag)
Cc1ccc(S(=O)(=O)NCC(c2ccc(N(C)C)cc2)N2CCc3ccccc32)cc1 (centres undefined)	none (no result: GLP1R ag)
COc1ccc(C(=O)O/N=C(\N)Cc2ccc(Cl)cc2)cc1OC	GLP-1R inv ag 7.94µM, GLP1R cytotox inconclusive

From PubChem
